In PubChem BioAssay AID2763 (National Center for Advancing Translational Sciences (NCATS), 2010):
Results filed as inconclusive are left out. Where a call stands in place of a potency, no number is given. The source made the active and inactive calls. Calls come from the whole dose curve; as a rule, active = well fitted inhibition curve with a large enough effect; inconclusive = small, poorly fitted or top-dose-only effect, or effect the other way; inactive = no such curve, though single readings can be large or run the other way.
Potency is the fitted concentration of half-maximal effect.

Experiment: Concentration response confirmation VP16 counterscreen for inhibitors of ROR gamma transcriptional activity; note: nearly all actives have a fitted effect of over 70% in size
Settings: Drosophila S2 Gal4-VP16 UAS-luciferase, luminescence, 20 h; series mostly up to 46.1 µM
Summary of the method: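 Drosophila Schneider cells stably carrying Gal4-VP16 under metallothionein promoter plus UAS-Photinus luciferase. Compound preincubated 1 hr, then 700 uM copper sulfate induction for 20 hr at ambient temperature; luminescence read.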
In the case of COC(=O)Cn1c(CN2CCN(c3ccc(F)cc3)CC2)nc2c1c(=O)n(C)c(=O)n2C, the Potency is reported as 3.15 µM (active). For CCNC(=O)CCc1nc(-c2ccc(C(C)(C)C)cc2)no1, the Potency was 4.45 µM (active). With COc1cc(C2c3cc4c(cc3C(OC3OC5COC(c6cccs6)OC5C(O)C3O)C3COC(=O)C23)OCO4)cc(OC)c1O (stereo not given) the Potency was 25 µM (active). In the case of Cc1ccc(NC2=C(Cl)C(=O)OC2OC(=O)c2ccco2)cc1 (stereo not given), the Potency is reported as “inactive”. With N=C1S/C(=C\c2ccco2)C(=O)N1c1nccs1 the Potency was 0.396 µM (active). With O=C(/C=C/c1c(F)cccc1Cl)N1CCc2ccccc2C1 the Potency was “inactive”. With COC(=O)Cn1c(CN2CCc3ccccc3C2)nc2c1c(=O)n(C)c(=O)n2C the Potency was 6.28 µM (active). In the case of O=C1NC2=C(C(=O)CCC2)C(c2ccccc2)N1 (stereo not given), the Potency is reported as “inactive”. For CCOc1ccc(OCc2cccc(C(=O)O)c2)cc1, the Potency was 8.88 µM (active). With O=C(O)c1ccc(/C=N/n2cc(-c3ccccc3)[nH]c2=S)cc1 the Potency was “inactive”. With COc1ccc(OC)c(NC(=S)N(CCc2c(C)[nH]c3ccccc23)Cc2cccs2)c1 the Potency was “inactive”. With COC1CCCCC1Nc1cc(C)ccc1C (stereo not given) the Potency was “inactive”. In the case of CCOC(=O)[C@@H]1[C@H]2COc3cc(OC)ccc3[C@@H]2N2C(=O)N(c3ccc(C)cc3)C(=O)[C@@]12C, the Potency is reported as “inactive”. With O=C(O)/C=C/C(=O)Nc1ccccc1SC(F)(F)F the Potency was “inactive”. With CCOC(=O)[C@@H]1[C@H]2COc3ccccc3[C@@H]2N2C(=O)N(c3ccc(OC)cc3)C(=O)[C@@]12C the Potency was “inactive”. For C=CCn1c(SCC(=O)c2ccc(OC)cc2)nnc1-c1cc2cccc(OC)c2o1, the Potency was “inactive”. For COc1ccc(-c2nnc(-c3ccc(N(C)C)cc3)o2)cc1, the Potency was “inactive”. With CN(C)S(=O)(=O)c1ccc(NC(=O)/C=C/c2ccccc2Cl)cc1 the Potency was “inactive”. For Cc1nnsc1C(=O)NC1CCCc2c1cnn2-c1ccc(C(C)(C)C)cc1 (stereo not given), the Potency was 22.3 µM (active). In the case of O=C(CCCOc1ccccc1)Nc1nc2ccccc2[nH]1, the Potency is reported as “inactive”. With c1ccc(-c2ncc3c(ccc4ccccc43)n2)cc1 the Potency was 8.88 µM (active). For Cc1nc2c(-c3ccccc3)cnn2c(N)c1-c1ccccc1, the Potency was 11.2 µM (active). For C=C(C)c1cccc(C(C)(C)NC(=O)N2CCN(CC)CC2)c1, the Potency was “inactive”. For COc1cc(C(=O)NC2CC(C)(C)Cc3c2cnn3-c2ccccc2)cc(OC)c1OC (stereo not given), the Potency was “inactive”. In the case of O=C1c2ccccc2C(=O)c2c1ccc1c(=O)n(C3CCCCC3)[nH]c21, the Potency is reported as “inactive”. With Cc1nn(-c2cc(C)c3ccccc3n2)c2c1C1C(C2)C1(C)C (stereo not given) the Potency was 22.3 µM (active). In the case of Cc1c(CCC(=O)N[C@@H](CC(C)C)C(=O)O)c(=O)oc2cc3oc4c(c3cc12)CCCC4, the Potency is reported as 4.99 µM (active). For O=C(NC(=S)Nc1nc(-c2ccc(Br)cc2)cs1)c1cccnc1, the Potency was “inactive”. With Cc1ccc(S(=O)(=O)NCc2ccncc2)c(C)c1C the Potency was 3.97 µM (active). With O=C(NC(=S)Nc1nc(-c2ccccc2)cs1)c1cncc(Br)c1 the Potency was 7.91 µM (active). For CCn1cc(C(=O)O)c(=O)c2cnc(N3CCN(C(=S)NC(=O)c4ccccc4)CC3)nc21, the Potency was “inactive”. In the case of CC(=O)c1cccc(N(CC(=O)Nc2ccccc2C(=O)N2CCCC2)S(C)(=O)=O)c1, the Potency is reported as “inactive”. In the case of CN1CCN(CCC(=O)Nc2cccc(F)c2)CC1, the Potency is reported as “inactive”. In the case of Oc1ccc(COCc2ccccc2)c2cccnc12, the Potency is reported as 2.5 µM (active). With COc1cc(OC)c(C2=NOC(C(=O)NCc3cccnc3)C2)cc1Cl (stereo not given) the Potency was “inactive”.
